This is part of a sample that, as a whole, favours compounds with a hit. Of some 83,000 tested, about 20% had one in any assay.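 Activity criterion: percent growth below 10, measured after cells in 96-well plates were exposed to a single compound concentration for 48 hours.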 Values without a mark were called inactive. Activity calls are given as the source filed them.
System: HL-60(TB) leukemia
Experiment: NCI-60 one-dose screen, 48 h (100 = growth as untreated, 0 = no growth, -100 = all killed)
Conditions: 10 µM unless noted

Row | SMILES | growth
1 | CN1C2CCC1/C(=C\c1ccc(F)cc1)C(=O)/C2=C/c1ccc(F)cc1 | 12.1%
2 | CCOC(=O)c1cc(N)nc2ccccc12 | 104%
3 | NC(N)=N/N=C\c1cccc(OCc2ccccc2)c1 | 55.5%
4 | c1ccc(CNCCNCc2ccccc2)cc1 | 105%
5 | CS(=O)(=O)c1nnc(-c2ccccc2)s1 | 64.8%
6 | Nc1nc(Cl)cc(NCCCCNc2cc(Cl)nc(N)n2)n1 | 101%
7 | NC(=NCCCOc1ccc(F)cc1)Nc1ccc(Cl)c(Cl)c1 | 48.2%
8 | Cc1ccc(S(=O)(=O)N/N=C2\CC3CCC2C3)cc1 (configuration not stated) | 98.5%
9 | C/C(Cc1ccc(Cl)cc1)=C(\c1ccc(O)cc1)c1ccc(Cl)cc1 | 95.7%
10 | CCOc1ccc(/C=N/Nc2cc(C)nc3ccc(Br)cc23)cc1 | 53.3%
11 | NC(=S)N1N=C(c2ccc(Cl)cc2)CC1c1cc2ccccc2[nH]c1=O (configuration not stated) | 75.1%
12 | CCN(CC)CCN1CC(=O)Nc2cc(Cl)ccc21 | 98.9%
13 | O=C(Nc1ccc(F)cc1)Nc1ccc(Cl)c([N+](=O)[O-])c1 | -15.6% (active)
14 | Nc1nc(Nc2ccccc2SSc2ccccc2Nc2nc(N)nc(-c3ccc(C(F)(F)F)cc3)n2)nc(-c2ccc(C(F)(F)F)cc2)n1 | -17% (active)
15 | CSc1nc2[nH]ncc2c(=O)[nH]1 | 114%
16 | C=C1CCC2C3(C)COC(c4ccc(SC)cc4)OC3CCC2(C)C1C/C=C1/C(=O)OCC1O (configuration not stated) | -12.1% (active)
17 | C[C@@H]1CC2C3CCC4=CC(=O)C=C[C@]4(C)[C@@]3(Cl)[C@@H](O)C[C@]2(C)[C@@]1(OC(=O)c1ccco1)C(=O)CCl (some centres not stated) | 78.2%

Source: PubChem BioAssay (NCI)
